Bioassay records: PubChem, National Center for Advancing Translational Sciences (NCATS)
The list is not random: actives were taken first. Their share in the collection is about 1.8%.
Vif-A3G inh: qHTS for Inhibitors of Vif-A3G Interactions: qHTS. DNA dC->dU-editing enzyme APOBEC-3G (Homo sapiens), Q9HC16. HeLa A3G-eYFP + Vif (tagged APOBEC3G with the HIV-1 protein that degrades it), YFP fluorescence, overnight. Potency, µM (doses to about 46.1 µM), without a hit: at the highest dose activity, negative = active, most hits filed as inhibitors. 410,000 compounds, 0.076% hits. AID 602310, 2012; further: potency means the concentration at half of the fitted maximal effect; on the % scale 0 is the no-effect control and ±100 the full control effect; nearly all actives have a fitted effect of over 60% in size
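Read-out is eYFP fluorescence (Ex 488/Em 500-530) from Vif-expressing HeLa A3G-eYFP cells; more signal means A3G escaped Vif-mediated degradation. Cells plated overnight, compound pinned in, incubated overnight at 37 deg C.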
TrxR1 inh: qHTS Assay for Inhibitors of Mammalian Selenoprotein Thioredoxin Reductase 1 (TrxR1): qHTS; Potency, µM (doses to about 114 µM), for inactives: at the top dose activity change, negative = inhibition, usual class: inhibitors; AID 588453, 2011; recombinant rTrxR1, NADPH fluorescence consumption, selenite substrate; 390,000 compounds, 1% hits; Thioredoxin reductase 1, cytoplasmic (Rattus norvegicus), O89049; further: potency means the concentration at half of the fitted maximal effect; on the % scale 0 is the no-effect control and ±100 the full control effect; nearly all actives have a fitted effect of over 65% in size
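Rat TrxR1 (90 nM in the dispensed reagent) was pre-reduced with 400 uM NADPH for 5 min at room temperature, then incubated with compound for 15 min. After 400 uM selenite was added, NADPH fluorescence (Ex 340/Em 450 nm) was followed for 8 min.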
Vif-APOBEC3F blk: qHTS for Inhibitors of Vif-A3F Interactions: qHTS; HeLa A3F-eYFP + Vif (tagged APOBEC3F with the HIV-1 protein that degrades it), YFP fluorescence increase; Potency, µM (highest dose often 46.1 µM), for inactives: top-dose activity, negative = active; 390,000 compounds, 0.2% hits; AID 602313, 2012; further: potency means the concentration at half of the fitted maximal effect; % of control where 0% means no effect; nearly all actives have a fitted effect of over 65% in size
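HeLa cells stably expressing A3F-eYFP plus Vif, plated and incubated overnight at 37 deg C, then exposed to compounds overnight at 37 deg C. Blocked degradation read as raised yellow fluorescence (Ex 488/Em 500-530).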
VDR inh: Inhibitors of the vitamin D receptor (VDR): qHTS; Vitamin D3 receptor (Homo sapiens), P11473; VDR-SRC2-3 peptide fluorescence polarization, 2 h; Potency, µM, without a hit: max response, negative = inhibition, usual class: inhibitors; 400,000 compounds, 0.93% hits; AID 504847, 2011; further: potency means the concentration at half of the fitted maximal effect; on the % scale 0 is the no-effect control and ±100 the full control effect
Target sequence (P11473 whole entry, looked up): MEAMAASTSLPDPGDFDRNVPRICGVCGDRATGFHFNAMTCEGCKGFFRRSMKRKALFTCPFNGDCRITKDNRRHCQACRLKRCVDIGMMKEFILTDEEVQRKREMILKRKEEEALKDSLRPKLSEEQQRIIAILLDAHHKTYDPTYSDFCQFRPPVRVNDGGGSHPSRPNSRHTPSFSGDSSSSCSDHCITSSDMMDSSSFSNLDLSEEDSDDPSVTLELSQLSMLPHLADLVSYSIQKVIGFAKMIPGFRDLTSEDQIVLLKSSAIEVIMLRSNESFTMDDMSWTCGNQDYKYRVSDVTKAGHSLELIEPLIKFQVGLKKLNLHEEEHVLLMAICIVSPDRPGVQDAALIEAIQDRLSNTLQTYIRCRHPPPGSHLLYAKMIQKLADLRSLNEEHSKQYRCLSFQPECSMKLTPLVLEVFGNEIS
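Fluorescence polarization assay measuring small-molecule disruption of VDR binding to the coregulator peptide SRC2-3. Compounds were pin-transferred (23 nl) into the reagent mix and incubated 2 h at room temperature before reading.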
TrxR1 substrate: qHTS Assay for Substrates of Mammalian Selenoprotein Thioredoxin Reductase 1 (TrxR1): qHTS; Potency, µM (titrated, usually from 114 µM), inactives show at the top dose activity change, negative = substrate turnover; 390,000 compounds, 0.01% hits; purified TrxR1 substrate turnover, NADPH consumption readout; Thioredoxin reductase 1, cytoplasmic (Rattus norvegicus), O89049; further: potency means the concentration at half of the fitted maximal effect; on the % scale 0 is the no-effect control and ±100 the full control effect; nearly all actives have a fitted effect of over 50% in size
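Rat TrxR1, dispensed at 90 nM, was prereduced with 400 uM NADPH (final) for 5 min at ~22 deg C, then incubated with compound 15 min before 400 uM selenite. A first-read NADPH fluorescence drop versus no-compound background flagged substrates.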
USP1 UbRho: Inhibitors of USP1/UAF1: Hit Validation in Primary Assay. shares compounds with VDR inh. Ub-Rhodamine cleavage, fluorescence kinetic read. Potency, µM (top dose mostly 114 µM), for the others: at the top dose activity change, negative = inhibition, hits mostly inhibitors. 50 compounds, 50% hits. AID 540327, 2011
VDR inh confirm: qHTS for Inhibitors of the vitamin D receptor (VDR): Hit Validation in Primary Screen; VDR-coactivator inhibition assay, qHTS confirmation; Potency, µM, actives largely listed as inhibitors; 840 compounds, 89% hits; shares compounds with VDR inh; further: potency means the concentration at half of the fitted maximal effect
VDR FP: qHTS for Inhibitors of the vitamin D receptor (VDR): Hit Validation using a Fluorescein Assay | shares compounds with VDR inh | VDR-coactivator binding, fluorescein fluorescence polarization | Potency, µM (titrated, usually from 57.1 µM), inactives show top-dose activity change, negative = inhibition, hits mostly inhibitors | 840 compounds, 48% hits | AID 602200, 2012; further: potency means the concentration at half of the fitted maximal effect
VDR bla reporter: qHTS for Inhibitors of the vitamin D receptor (VDR): Hit Validation using a Beta-Lactamase Assay. Potency, µM (top dose mostly 46.1 µM), without a hit: at the highest dose activity change, negative = inhibition, usual class: inhibitors. AID 602202, 2012. 840 compounds, 23% hits. VDR beta-lactamase reporter cells, FRET ratio; cells co-treated with VDR agonist LG190178. shares compounds with VDR inh; further: potency means the concentration at half of the fitted maximal effect; on the % scale 0 is the no-effect control and ±100 the full control effect
VDR cytotox: qHTS for Inhibitors of the vitamin D receptor (VDR): Hit Validation using a Cytotoxicity Assay; shares compounds with VDR inh; cytotoxicity counter-screen, cell viability, qHTS; Potency, µM (series often up to 48.3 µM), without a hit: at the top dose activity change, negative = cytotoxicity, usual class: cytotoxic; 840 compounds, 18% hits;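 further: potency means the concentration at half of the fitted maximal effect; plate controls were DMSO for no effect and high-concentration cycloheximide for full effect; nearly all actives have a fitted effect of over 75% in size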
Active calls of the source: *; ? = inconclusive; . = no result given; [ ] = remark or other dose. The call rests on the fitted dose curve; in most records, active means well fitted curve in the direction sought with a large enough effect; inconclusive means small, poorly fitted or top-dose-only effect, or another doubt; inactive means no such curve, though single readings can be large; an effect the other way counts as inactive or inconclusive.

SMILES	Vif-A3G inh	TrxR1 inh	Vif-APOBEC3F blk	VDR inh	TrxR1 substrate	VDR inh confirm	VDR FP	VDR bla reporter	VDR cytotox	others
CN1CCN(C(=S)C(=O)Nc2ccc(Br)cc2)CC1	1%	-1%[57.1 µM]	-10%	?	8%[57.1 µM]	4*	3.5µM*	-3%	-15%
CCOC(=O)c1c(NC(=O)c2cc(-c3ccc(OC)c(OC)c3)on2)sc2c1CCCC2	0%	-10%	-1%	?	-11%	.	.	.	.
COCC(=O)N1CCC2(CC1)CCN(c1ccc(-c3ccccc3)cc1)CC2	.	.	.	-9%	.	.	.	.	.
Nc1nc(-c2cccc(F)c2)cs1	-1%	6%[57.1 µM]	9%	35µM*	-1%[57.1 µM]	24*	?	12%	7%
O=C1ON=C(c2ccccc2)/C1=C/c1ccc(O)cc1	?	14µM*	-13%	35µM*	-1%	11*	?	?	?
CO/S(=N\S(=O)(=O)c1ccc(Cl)cc1)c1ccc([N+](=O)[O-])cc1 (centres undefined)	.	-2%[57.1 µM]	.	?	1%[57.1 µM]	.	.	.	.
CCCc1c(OCCCOc2ccc(OCC(=O)O)cc2)ccc(CC=O)c1O	.	.	.	35µM*	.	.	.	.	.	USP1 UbRho=59µM*
CSc1ncc(C(=O)Nc2cc(Cl)ccc2C)c(-c2ccccc2)n1	2%	17%	-3%	-4%	2%	.	.	.	.
COc1ccc2c(c1)Cc1sc(NC(=O)c3cccc(C)c3)nc1-2	.	-8%	.	20µM*	0%	7.1*	7.1µM*	?	?
N#Cc1c(Nc2ccccc2)s[nH]c1=O	-6%	-21%[57.1 µM]	?	?	2%[57.1 µM]	7.5*	8%	10%	-16%
O=C(Cc1ccccc1)c1ccc(O)cc1O	0%	12%[57.1 µM]	-12%	-15%	12%[57.1 µM]	.	.	.	.
Oc1cc2c(cc1C(c1ccc(Cl)c(Cl)c1)N1CCCC1)OCO2 (centres undefined)	-13%	3.5µM*	-8%	?	3%[57.1 µM]	3.5*	3.5µM*	?	20%
COc1ccc(/C=C/C(=O)c2ccc(C)c([N+](=O)[O-])c2)cc1O	-25%	-23%	?	35µM*	-10%	11*	7.9µM*	?	?
Cc1ccc(C(=O)c2coc3c2C(=O)C(=O)c2ccccc2-3)cc1	-5%	8%	-1%	7.1µM*	-3%	4.7*	?	-22%	?
[O][C@H]1[C@@H](O)[C@@H](CO)O[C@@H](O[C@@H]2[C@@H]3OC[C@H]2O[C@H](O[C@@H]2[C@@H](O)[C@H](C[C@@H]4[C@@H]5OC[C@H]4O[CH][C@@H]5O)O[C@H](CO)[C@@H]2OS(=O)(=O)O)[C@@H]3OS(=O)(=O)O)[C@@H]1O	.	.	.	0%	.	.	.	.	.
Cc1cc(C)c2[nH]c(=O)c(C(c3nnnn3CC3CCCO3)N3CCCC(C)C3)cc2c1 (centres undefined)	-1%	?	9%	-2%	-4%	.	.	.	.
COc1ccccc1/C=C1\CCCC2=C1Nc1nnnn1C2c1ccccc1OC (centres undefined)	?	?	0%	?	8%	?	?	?	-4%
CCCCCCc1ccc(OCC(=O)O)cc1OCC(=O)O	0%	14%[57.1 µM]	-4%	-13%	5%[57.1 µM]	.	.	.	.
Nc1cc(S(=O)(=O)N2CCOCC2)ccc1N1CCCCC1	0%	-22%[57.1 µM]	0%	25µM*	-8%[57.1 µM]	6*	?	30%	6%
CCn1c(CN2CCOCC2)nc2cc(NC(=O)c3ccc([N+](=O)[O-])cc3)ccc21	4%	25%	2%	0%	-2%	.	.	.	.
CCCc1nnc(NC(=O)c2nc(S(=O)(=O)Cc3cccc(C)c3)ncc2Cl)s1	?	?	1%	14µM*	9%	6*	?	12µM*	16µM*
O=C(/C=C\c1ccccc1OC(=O)c1ccccc1F)c1cc2ccccc2o1	-19%	-13%[57.1 µM]	9%	14µM*	-8%	?	3.5µM*	?	?
CCOc1cc(/C=C2/C(=O)N(c3ccccc3)N=C2C)ccc1OC(=O)c1ccco1	1%	?	0%	?	-7%	.	.	.	.
CC(=O)OCOC(c1ccc2ccccc2c1)P(=O)(OCOC(C)=O)OCOC(C)=O (centres undefined)	.	.	.	-6%	.	.	.	.	.
COc1cccc(/C=C/c2ccc3ccccc3[n+]2C)c1OC	-12%	22%	.	.	118%	.	.	.	.
O=C(Nc1cc(S(=O)(=O)N2CCOCC2)ccc1N1CCCCC1)c1ccccc1Br	2%	-9%	1%	89µM*	-3%	17*	?	17%	19%
Cc1ccc(S(=O)(=O)N[C@@H](Cc2ccccc2)C(=O)CCl)cc1	?	?	-1%	5.6µM*	11%[57.1 µM]	9.5*	7.1µM*	18µM*	?	USP1 UbRho=47µM*
Brc1ccc(C2C=Cc3ccccc32)cc1 (centres undefined)	-2%	?	.	.	-3%	.	.	.	.
